The record followed here is the supplement of paper PMC10338343.

± gives the standard deviation. A value given as a limit tells only on which side of the number the result lay.

In one assay the test system is MILI (PIWIL2) piRISC loaded with L1MC piRNA (26 nt). As to the kind of experiment: pre-steady-state target cleavage rate (min^-1); guide: L1MC piRNA 5'p-UAACUAAAUACUAUGCAAGCUGUAGG; MIWI and MILI are mouse PIWI proteins and EfPiwi is from a freshwater sponge; tags in brackets are library labels; higher = faster piRNA-guided slicing of the target. The settings on record: auxiliary factor: 500 nM mouse GTSF1. Summed up:
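The pre-steady-state cleavage rate came from a burst-and-steady-state fit to pooled data from three Cleave-'n-Seq trials, in which uncleaved targets were sequenced and normalised to depth and to weakly complementary targets. Each reaction held 0.1 nM transcribed, DNA-blocked target RNA library and 1 nM active affinity-purified piRISC carrying one synthetic guide, with or without 500 nM GTSF1 partner protein, in HEPES–potassium acetate buffer at 33 °C for 0–8 or 0–960 min. k3 was capped at 0.0001 min^-1.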
As to UCCUGGAUGUCCUUGCAUAGUUUAUAGUUA, the “pre-steady-state target cleavage rate” value stood at 0.0111 ± 0.006. On the same count and under the same terms, then UCCUGGAUCAGCUUCCAUAGUAAUUAGUUA, with 0.00494 ± 0.004. The same measure, in the same setting: then UCCUGCUACAGCUUGCAAUCUAUUUAGUAA, with 0.0639 ± 0.022; and UCCUGGUACAGCUUGCUAAGUAUUUACAAA, with 0.0119 ± 0.0056; and UCCUGGUUCAGCUUGCAUAGUAUUUACUUA, with 0.0561 ± 0.02. Regarding UCCUGGAACAGCUUGCAUACUAUUUUCAAA, the “pre-steady-state target cleavage rate” value amounted to 0.0161 ± 0.0061. The same measure, in the same setting: then UCCUGGAACACGAUGCAUAGUAUUUAGAAA, with 0.072 ± 0.018. As to UCCUGGAUGAGCUUGCAUAGUAUAUACAAA, the “pre-steady-state target cleavage rate” value was found to be 0.00992 ± 0.0056. Still for that read-out and setting: then UCCUCCUACAGCUUGCAUUGUAUUUUCAAA, with 0.0415 ± 0.012; and UCCUGGUACAGCUUGCAUAGUUUUUACAAA, with 0.0185 ± 0.0077. Same read-out and setting: then UCCUGGUACAGCUUGCAUAGUUAAUAGAAA, with 0.00845 ± 0.0048; and UCCUCCUACACGUUGCAUAGUAUUUUCAAA, with 0.0568 ± 0.017.

Take UCCUGGUACAGCUUGCAUAGAAUUUACUUA: the “pre-steady-state target cleavage rate” value was 0.0206 ± 0.011. The same measure, in the same setting: then UCCUGGUACAGCUUGCAUACUAUUUACUUA, with 0.05 ± 0.014. Same read-out and setting: then UCCUGGAUCAGCUUGCAUAGUUUUUACAAA, with 0.012 ± 0.0052. Same read-out and setting: then UCCUCCUACAGCUUCCAUAGUAAUUAGUUA, with 0.0149 ± 0.0069; and UCCUGGAUGAGCUUGCUUAGAAUUUAGUUA, with 0.0121 ± 0.0047; and UCCUGGAUGAGCUUGCAUAGAAUAUAGUUA, with 0.0218 ± 0.0083. As for UCCUCCUACAGCUUGCAUAGUAAUAAGUUA, the “pre-steady-state target cleavage rate” value was determined as 0.129 ± 0.021. Regarding UCCUGGAUCAGCUUGCAUUGUAUUUACAAA, the “pre-steady-state target cleavage rate” value was found to be 0.0117 ± 0.005.

With UCCUGGAUGACGUUGCAUAGUAUUUAGUAA, the “pre-steady-state target cleavage rate” value was determined as 0.136 ± 0.022. On to UCCUGGAUGUCCAUGCAUUGUAUUUAGUUA, for which the “pre-steady-state target cleavage rate” value is 0.0108 ± 0.0042. Still for that read-out and setting: then UCCUGGAACAGCUUGCAUUGUAUUAAGUUA, with 0.163 ± 0.026. The same measure, in the same setting: then UCCUGGAUGUGCUUGCUUAGAAUUUAGUUA, with 0.00417 ± 0.0032. Same read-out and setting: then UCCUCCUACAGCUUGCAUAGUAUUUUCUUA, with 0.126 ± 0.027; and UCCUGGAUGUCGAACCAUAGUAUUUAGUUA, with 0.00718 ± 0.0019. Regarding UCCUGGUACAGCUUGCAUAGUAUUAUGAAA, the “pre-steady-state target cleavage rate” value came to 0.00782 ± 0.0056. On the same count and under the same terms, then UCCUGGAUGAGCUUGCAUAGUUAAUAGUUA, with 0.00524 ± 0.004; and UCCUGGAUCAGCUUGCAUAGUAAAUAGUAA, with 0.196 ± 0.033; and UCCUGGAUGUGCUUGCAUAGUAAUUUGUUA, with 0.0141 ± 0.0071. On the same count and under the same terms, then UCCUGGAUGUCGAACCAUAGUUAAUAGUUA, with less than 0.0001; and UCCUGGAUGUGCUUGCAUGUAUUUAGUUA, with 0.00502 ± 0.0043.

The same assay, now with this note: auxiliary factor: none (no GTSF1).
With UCCUGGUACAGCUUGCAUACUUUUUAGUUA, the “pre-steady-state target cleavage rate” value stood at 0.00598 ± 0.0037. The same measure, in the same setting: then UCCUGGAUGUCGUUCCUUAGUAUUUAGUUA, with less than 0.0001; and UCCUGGAUGUCGAACGUAUGUAUAAAGUUA, with less than 0.0001. Still for that read-out and setting: then UCCUGGAUGUCGAACGUUAGUAUUUAGUGUA, with less than 0.0001; and UCCUGGAUGUCGAACGUAAGUAUUUAUUUA, with less than 0.0001. On the same count and under the same terms, then UCCUGGAUCAGCUACGAUAGUAUUUUCAAA, with less than 0.0001; and UCCUGGAUGUCGAACGUAUGAAUUUUGUUA, with less than 0.0001. Consider UCCUGGAUGUCGAACGUAUCUAAUUAGUUA, for which the “pre-steady-state target cleavage rate” value was less than 0.0001.
